This is a sample that favours compounds with a hit; in the whole collection about 20% have one here.
HCMV antiviral = blocks human cytomegalovirus replication | HFF cells, HCMV-luciferase reporter, 72 h; hits give low values | activity change, negative = inhibition, % at 57.5 µM | actives 4.5% (n = 410,000) | AID 1259415; in the data active means activity change below about -60%; inconclusive means no clear call, values can overlap the other calls; inactive means above about -39%; further: on the % scale 0 is the no-effect control and ±100 the full control effect
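After 16 h attachment at 37C, HFF cells received test compound and HCMV-luciferase (1 PFU/cell); reporter luminescence read 72 h later, data normalized against buffer-only and known inhibitor Salinomycin.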
Pf growth 48h = P. falciparum growth inhibition at 48 hours (one generation) | P. falciparum luciferase growth in erythrocytes, 48 h | Potency, µM (series often up to 28.7 µM), for inactives: top-dose activity change, negative = inhibition, most hits filed as inhibitors | actives 5.9% (n = 310,000) | AID 504832; further: potency means the concentration at half of the fitted maximal effect; on the % scale 0 is the no-effect control and ±100 the full control effect
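Luminescence readout; reporter = integrated firefly luciferase in P. falciparum. RBC culture at 2% hematocrit, 0.1% parasitemia final, 37 C/5% CO2; decreased signal taken as growth inhibition.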
CHX counter = affects cycloheximide protein synthesis inhibition readout, counter-screen; AID 2314; cell reporter, cycloheximide protein synthesis inhibition counterscreen; actives 12% (n = 300,000); max response, %; in the data active means max response mostly above about 13%, no sharp cut-off; inactive means mostly below about 14%; further: read at 38.3 µM for the half of the compounds with a filed dose; 0% is about no effect
Pf growth 96h = P. falciparum growth inhibition at 96 hours | P. falciparum luciferase reporter growth, 96 h | Potency, µM (doses to about 28.7 µM), for inactives: top-dose activity change, negative = inhibition, usual class: inhibitors | actives 6.9% (n = 320,000); further: potency means the concentration at half of the fitted maximal effect; on the % scale 0 is the no-effect control and ±100 the full control effect
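Erythrocytes infected with luciferase-expressing P. falciparum were dispensed at 2% hematocrit and 0.05% parasitemia (final), then incubated with compounds 96 hours at 37 C in 5% CO2. Luminescence after detection reagent addition reported growth.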
Shiga toxin inh = blocks Shiga toxin action in Vero cells; Vero cells, Shiga toxin protein synthesis inhibition reporter; actives 9.2% (n = 290,000); AID 2315; inhibition, % at 38.7 µM; in the data active means inhibition mostly above about 28%, no sharp cut-off; inactive means mostly below about 43%; further: 0% is about no effect
* = called active by the depositor; i = inactive; u = inconclusive; x = no result shown; [ ] = another dose, or the depositor's remark. Unless noted, the call rests on the fitted dose curve; in most records, active means well fitted inhibition curve with a large enough effect; inconclusive means small, poorly fitted or top-dose-only effect, or another doubt; inactive means no such curve, though single readings can be large or run the other way.

SMILES	HCMV antiviral	Pf growth 48h	CHX counter	Pf growth 96h	Shiga toxin inh
COc1ccc(CCNC(=O)CSc2nnc(-c3cccc(C)c3)o2)cc1OC	-13	u	1	x	-7
COc1ccc(COC(=O)c2cc([N+](=O)[O-])ccc2N2CCOCC2)cc1F	-73*	u	x	u	x
CCC(C)(C)NCC(=O)Nc1ccc(OC(F)(F)F)cc1	22	x	15*	3%	35
COc1ccc(CCNc2nc(SCc3ccc(F)cc3)nc3ccccc23)cc1OC	3	x	x	x	x
O=C(COC(=O)C1CCN(S(=O)(=O)c2ccc3c(c2)OCCO3)CC1)Nc1cc(C(F)(F)F)ccc1Cl	29	13%	-2	-24%	-6
O=C(/C=C/c1ccc(S(=O)(=O)NCc2ccco2)cc1)NCc1ccccc1Cl	-38	u	31*	u	20*
CCOC(=O)CSc1nc2sc3c(c2c(=O)n1CC)CCCC3	0	x	x	x	x
Cc1ccc(CNC(=O)c2ccc3c(=O)n(CCCN4CCCC4=O)c(=S)[nH]c3c2)cc1	15	x	-2	-26%	3
Cc1cc(C(=O)Cn2nnc3ccccc3c2=O)c(C)n1-c1c(C)n(C)n(-c2ccccc2)c1=O	23	9%	-2	-8%	-12
Cc1ccc(OCc2ccc(C(=O)Nc3nccs3)o2)cc1	92	0%	4	i	30
C1=C(CCNc2ncnc3c2[nH]c2ccccc23)CCCC1	-91*	u	26*	0.26µM*	116*
Cc1cccc(NC(=O)CCc2ccc(N3C(N)=NC(N)=NC3(C)C)cc2)c1	-99*	x	x	x	x
O=C(Nc1ccc2ccccc2c1)C(=O)C1C(=O)Nc2ccccc21 (centres undefined)	6	48%	32*	95%	66*
O=c1ccnc(Nc2ccc3c(c2)OCCO3)[nH]1	u	-7%	17	91%	11
O=C1CSCc2nc3ccccc3n21	5	x	x	x	x
CCCCNc1nc2c(c(=O)n(C)c(=O)n2C)n1CC(O)COc1ccccc1C (centres undefined)	-19	x	x	x	x
O=C(Nc1nccs1)c1ccc(CSc2ccccc2)o1	51	53%	58*	u	107*
COc1ccc(CCNC(=O)c2coc(=O)c(Br)c2)cc1	78	5%	26*	0%	71*
O=C(CCCNC(=O)c1ccc(Cl)cc1)NCc1ccccc1Cl	x	x	-2	12%	7
CCC[C@H]1[C@@H](NS(=O)(=O)Cc2ccccc2)CC[C@@]23CCCN2C(=O)CCC[C@@H]13	-2	x	x	x	x
COc1ccccc1NS(=O)(=O)c1cc(C(=O)NCC(c2ccco2)N2CCCCC2)ccc1C (centres undefined)	-15	12µM*	x	8.3µM*	x
CC(OC(=O)c1ccc(OCC2CCCO2)cc1)C(=O)N(C)Cc1ccccc1 (centres undefined)	-6	3.3µM*	x	4.7µM*	x
CN(C)C(=O)CCc1ccc2c3c([nH]c2c1)[C@]1(CCC2CCCC2)[C@@H](C(=O)N2CCOCC2)C[C@H](CC(=O)NC(C)(C)C)C(=O)N1CC3	15	x	x	x	x
COc1ccc(/C=C/C(=O)N2CCN(c3ccccn3)CC2)cc1OC	21	-6%	-3	12µM*	2
CCOc1ccc(NC(=O)CN(C)C(=O)c2ccc(=O)[nH]c2)cc1OCC	x	88%	15	-13%	6
SMILES	HCMV antiviral	Pf growth 48h	CHX counter	Pf growth 96h	Shiga toxin inh
COc1ccc(O)c(C(=O)c2cnc3c(c2)c(=O)[nH]c(=O)n3C)c1	15	11%	5	u	-1
CC(C)Cc1cc(C(=O)Nc2sc3c(c2C#N)CCCC3)no1	0	37%	33*	31%	21
O=C(Cc1nc2ccccc2[nH]1)c1ccc([N+](=O)[O-])cc1	-28	1.9µM*	29*	2.9µM*	60*
COc1ccc(CCNc2nc(-c3cccnc3)nc3ccccc23)cc1OC	4	15µM*	7	u	-2
Cc1ccc(NC(=O)CN2C(=O)c3ccccc3C2=O)c(C)c1	14	21%	-3	u	13
Cc1cccc(Cn2cnc3c(oc4ccccc43)c2=O)c1	30	x	x	x	x
CCN1CCN(C(=O)Nc2ccc(Cc3ccc(NC(=O)N4CCN(CC)CC4)cc3)cc2)CC1	u	u	1	10µM*	-14
Cc1cc(C(=O)Nc2cccc3ccccc23)c(C)o1	14	4%	25*	u	30
Cc1occc1C(=O)N/N=C/c1cccnc1	0	50%	25*	24%	75*
COc1ccc(-n2c(/C=C3\C(=O)Nc4ccccc43)nc3ccccc3c2=O)cc1	-64*	9%	-6	i	-4
O=C1CCN(Cc2ccccc2)CCN1[C@H](CO)c1ccccc1	-9	1%	1	1%	-1
Cc1cc(N2CCOCC2)nc2ccc(NC(=O)CCC(=O)N3CCN(c4ccccc4)CC3)cc12	59	-28%	3	u	-6
O=C(N/N=C/c1cccnc1)c1ccc(NC(=O)c2ccccc2Cl)cc1	u	u	1	-8%	35
Cc1cc(NC(=O)C2CCCCC2)n(-c2nc3ccccc3[nH]2)n1	38	9.3µM*	1	x	-8
C#CCOCCOCCOCCNc1nc(N2CCN(C(=O)[C@H]([C@@H](C)CC)n3cc([C@@H](N)Cc4ccc(O)cc4)nn3)CC2)nc(N2CCN(C(=O)[C@H](Cc3ccc(O)cc3)n3cc([C@@H](N)CC(C)C)nn3)CC2)n1	-17	4.7µM*	2	u	-10
C=CCNc1nc(-c2cccs2)c(CC(=O)O)s1	-3	1%	-2	-6%	-1
COc1cccc(-n2cc3c(=O)n(C)c(=O)n(C)c3c2)c1	28	-82%	24*	12%[5.75 µM]	88
COc1ccc(NC2c3ccccc3C(=O)N2c2ccccn2)cc1Cl (centres undefined)	6	x	18	8.3µM*	-9
Cc1cccc(Nc2nc(C)nc3c2oc2ccccc23)c1	69	u	19*	u	42
Cc1ccccc1Sc1ncnc2onc(C)c12	57	x	1	8.3µM*	-22
O=S1(=O)CCC(N(N=Cc2ccco2)c2ccccc2)C1 (centres undefined)	-25	x	x	x	x
O=S(=O)(c1ccccc1)N1CCN(C(=S)Nc2ccc(F)cc2)CC1	-26	u	1	u	-15
COc1cccc(CSc2nc3ccccc3c3nc(CCn4c(C)nc5ccccc54)nn23)c1	16	x	x	x	x
CC(C(=O)Nc1ccc(O)cc1C(=O)O)N1C(=O)/C(=C\c2cccs2)SC1=S (centres undefined)	3	19%	-5	u	-16
CC(NS(=O)(=O)c1ccc2c(c1)C(C)(C)C(=O)N2C)c1ccccc1 (centres undefined)	15	-23%	-4	0%	20
Cc1ccc(OCCCC(=O)Nc2ccc(Br)cc2)cc1	25	29%	-2	31%	-7
CC(C(Sc1ccccc1N)c1ccccc1)[N+](=O)[O-] (centres undefined)	-67*	2.6µM*	32*	0%	61*
Cc1cc(C(=O)N/N=C/c2cccnc2)c(C)o1	-99*	39%	16*	-16%	8
